Test systems include EPHA3; EPHA4; EPHA5; EPHA6; EPHA7; EPHA8; EPHB1; EPHB2; EPHB3; EPHB4; EPHB6; ERBB2; ERBB3; ERBB4.
Holding throughout (conditions): concentration: 1 μM, replicates: in singlicate; n = 1
The next assay deals with T1, ERK1.
T1 construct: gene MAPK3

For the next assay, the system named is T2, ERK2.
T2 construct: gene MAPK1

In another assay the test system is T3, ERK3.
T3 construct: gene MAPK6

The next assay relates to T4, ERK4.
T4 construct: gene MAPK4

In a further assay the test system is T5, ERK5.
T5 construct: gene MAPK7

In another assay the test system is T6, ERK8.
T6 construct: gene MAPK15

The results in this text go back to publication PMC5540273 (PLoS ONE, 2017).

SMILES strings stand for the structures.
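Note: KINOMEscan kinase panel screen.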

In the case of `[2H]C([2H])(c1cccc(C(F)(F)F)c1C)n1ccn2c(=O)nc(N3CCOCC3)cc12` [GSK2336394], the “%Inh” value is reported as 0% with EPHA3; 1% in the assay with EPHA4; 0% in the assay on EPHA5; 0% with EPHA6; 11% with EPHA7; 19% with EPHA8. The “%Inh” value in the assay with EPHB1 was 20%; with EPHB2, 0%; in the assay with EPHB3 it was 7%; with EPHB4, 8%; in the assay with EPHB6, 11%; in the assay with ERBB2, 20%. In addition, the “%Inh” value in the assay on ERBB3 is given as 0%; in the assay on ERBB4, 24%; in the assay on ERK1 it was 0%; in the assay with ERK2, 0%; with ERK3 it was 0%; in the assay on ERK4 it was 0%. Also, the “%Inh” value in the assay with ERK5 and in the assay with ERK8 was 0% throughout.
On to `O=C(NCCNc1ccnc(Nc2ccc(F)cc2)n1)Nc1ccccc1F` [GSK1379880], for which the “%Inh” value is listed as 0% with EPHA3; 6% with EPHA4; 0% in the assay with EPHA5; 0% in the assay with EPHA6; 2% in the assay on EPHA7; 21% in the assay on EPHA8. Moreover, the “%Inh” value came to 38% in the assay with EPHB1; 0% in the assay on EPHB2; 0% in the assay with EPHB3; 0% in the assay on EPHB4; 17% with EPHB6; 9% with ERBB2. The “%Inh” value with ERBB3 amounted to 0%; in the assay on ERBB4 it was 38%; in the assay on ERK1, 0%; in the assay on ERK2 it was 0%; in the assay on ERK3, 0%; with ERK4 it was 8%. In addition, the “%Inh” value in the assay on ERK5 and in the assay with ERK8 was 0% each time.
Consider `CC(C)(C)n1cnc2c(N)ncnc21` [SKF-97359], for which the “%Inh” value in the assay with EPHA3 was determined as 0%; in the assay with EPHA4, 0%; in the assay on EPHA5 it was 0%; in the assay with EPHA6 it was 0%; with EPHA7, 0%; in the assay on EPHA8 it was 7%. Besides, the “%Inh” value in the assay with EPHB1 stood at 0%; in the assay with EPHB2 it was 0%; in the assay with EPHB3, 0%; in the assay on EPHB4, 0%; in the assay on EPHB6, 0%; in the assay with ERBB2, 37%. Also, the “%Inh” value is given as 17% in the assay with ERBB3; 22% in the assay on ERBB4; 0% with ERK1; 0% in the assay on ERK2; 10% in the assay on ERK3; 15% in the assay with ERK4. The “%Inh” value with ERK5 is recorded as 4%; in the assay with ERK8, 8%.
For `O=c1cc(N2CCOCC2)nc2n(Cc3cccc(F)c3)ccn12` [GSK2297430], the “%Inh” value with EPHA3 is recorded as 0%; in the assay with EPHA4 it was 10%; in the assay with EPHA5, 0%; in the assay with EPHA6, 10%; in the assay on EPHA7, 4%; with EPHA8, 13%. The “%Inh” value in the assay with EPHB1 is on record as 0%; with EPHB2, 0%; in the assay with EPHB3, 14%; in the assay with EPHB4, 17%; in the assay with EPHB6 it was 0%; in the assay on ERBB2, 0%. Moreover, the “%Inh” value in the assay with ERBB3 is given as 0%; in the assay on ERBB4, 0%; in the assay on ERK1 it was 15%; with ERK2, 6%; in the assay with ERK3, 14%; in the assay on ERK4, 0%. The “%Inh” value in the assay on ERK5 is recorded as 0%; in the assay with ERK8 it was 6%.
On to `COc1ccc(Nc2ncc(C#N)c(Nc3ccccc3C(N)=O)n2)cc1N1CCN(C)CC1.Cl` [GSK1558669], for which the “%Inh” value with EPHA3 came to 95%; with EPHA4, 61%; in the assay on EPHA5 it was 35%; in the assay with EPHA6 it was 86%; in the assay with EPHA7, 81%; in the assay with EPHA8 it was 29%. The “%Inh” value with EPHB1 was determined as 98.6%; with EPHB2 it was 59%; in the assay on EPHB3, 28%; with EPHB4, 76%; in the assay on EPHB6, 98.3%; in the assay on ERBB2, 80%. For the same compound, the “%Inh” value in the assay on ERBB3 is 96.6%; in the assay on ERBB4 it was 88%; with ERK1 it was 7%; in the assay on ERK2, 0%; with ERK3 it was 100%; with ERK4, 100%. In addition, the “%Inh” value is recorded as 99.9% in the assay with ERK5 and 98.9% with ERK8.
For `CNc1ncnc2[nH]ncc12` [SKF-18355], the “%Inh” value was found to be 11% with EPHA3; 0% in the assay on EPHA4; 0% with EPHA5; 0% with EPHA6; 0% with EPHA7; 29% with EPHA8. Moreover, the “%Inh” value was 0% in the assay with EPHB1; 0% in the assay with EPHB2; 0% in the assay with EPHB3; 0% in the assay with EPHB4; 0% in the assay on EPHB6; 17% with ERBB2. In addition, the “%Inh” value in the assay on ERBB3 is listed as 22%; in the assay on ERBB4, 4%; in the assay with ERK1, 0%; in the assay on ERK2, 0%; in the assay with ERK3, 0%; in the assay on ERK4, 0%. Further, the “%Inh” value in the assay with ERK5 turned out to be 0%; in the assay on ERK8, 14%.
As to `NS(=O)(=O)CCc1cccc(Nc2nccc(-c3c(-c4cccc(NC(=O)c5c(F)cccc5F)c4)nn4ccccc34)n2)c1` [GSK336735], the “%Inh” value with EPHA3 was found to be 30%; with EPHA4, 45%; in the assay with EPHA5, 0%; in the assay with EPHA6 it was 48%; with EPHA7, 8%; in the assay on EPHA8 it was 60%. Besides, the “%Inh” value in the assay with EPHB1 was found to be 26%; in the assay with EPHB2 it was 18%; in the assay on EPHB3, 0%; in the assay with EPHB4 it was 11%; with EPHB6, 97.1%; in the assay with ERBB2, 98.7%. Also, the “%Inh” value worked out at 94% in the assay on ERBB3; 100% with ERBB4; 7% in the assay on ERK1; 0% with ERK2; 0% with ERK3; 10% in the assay on ERK4. The “%Inh” value in the assay with ERK5 is 45%; in the assay on ERK8 it was 0%.
With `O=C(Nc1cccc(-c2nn3ncccc3c2-c2ccnc(Nc3cccc(C(F)(F)F)c3)n2)c1)c1c(F)cccc1F` [GSK299495], the “%Inh” value came to 0% with EPHA3; 8% with EPHA4; 0% in the assay on EPHA5; 11% in the assay with EPHA6; 54% in the assay with EPHA7; 49% in the assay on EPHA8. The “%Inh” value in the assay with EPHB1 is recorded as 29%; in the assay with EPHB2, 0%; in the assay on EPHB3, 14%; in the assay on EPHB4, 9%; in the assay with EPHB6 it was 30%; in the assay with ERBB2, 92.1%. The “%Inh” value in the assay with ERBB3 was determined as 56%; in the assay with ERBB4, 98.4%; in the assay with ERK1 it was 0%; in the assay on ERK2, 0%; with ERK3 it was 7%; with ERK4 it was 18%. The “%Inh” value with ERK5 and in the assay on ERK8 was 0% in each case.
For the compound `Cn1cc(-c2ccc3c(c2)CCN3C(=O)Cc2ccccc2Cl)c2c(N)ncnc21` [GSK2608885], the “%Inh” value stood at 34% in the assay on EPHA3; 62% in the assay with EPHA4; 0% in the assay with EPHA5; 58% with EPHA6; 92% in the assay with EPHA7; 93.5% in the assay on EPHA8. For the same compound, the “%Inh” value in the assay with EPHB1 turned out to be 43%; in the assay with EPHB2 it was 64%; with EPHB3, 0%; in the assay on EPHB4, 15%; in the assay on EPHB6 it was 98.3%; with ERBB2, 97.2%. In addition, the “%Inh” value was found to be 86% in the assay with ERBB3; 98.9% in the assay on ERBB4; 0% in the assay with ERK1; 0% in the assay with ERK2; 0% with ERK3; 23% with ERK4. For the same compound, the entries for the “%Inh” value in the assay with ERK5 and in the assay with ERK8 were 47% and 0%, respectively.
`Cl.Nc1ncnc2occ(-c3ccc(NC(=O)Nc4cc(C(F)(F)F)ccc4F)cc3)c12` [SB-707548]: the “%Inh” value was determined as 76% in the assay on EPHA3; 93.9% in the assay with EPHA4; 91.5% in the assay on EPHA5; 99.3% with EPHA6; 98.9% in the assay with EPHA7; 99.7% with EPHA8. Also, the “%Inh” value with EPHB1 is given as 96%; in the assay on EPHB2, 94.4%; with EPHB3, 94.7%; with EPHB4, 96%; in the assay with EPHB6, 98.6%; in the assay with ERBB2 it was 44%. Also, the “%Inh” value with ERBB3 was 24%; in the assay with ERBB4 it was 23%; in the assay on ERK1 it was 0%; in the assay with ERK2 it was 0%; in the assay with ERK3, 0%; in the assay on ERK4, 8%. Besides, the figures for the “%Inh” value in the assay on ERK5 and in the assay on ERK8 were 12% and 99.2%, respectively.
Regarding `Cc1c(Cn2c(C)nn3c(=O)cc(N4CCOC(C)C4)nc23)cccc1C(F)(F)F` (stereo not shown) [GSK2344444], the “%Inh” value turned out to be 0% in the assay with EPHA3; 3% in the assay with EPHA4; 0% with EPHA5; 0% in the assay on EPHA6; 3% in the assay with EPHA7; 0% with EPHA8. Moreover, the “%Inh” value with EPHB1 was found to be 10%; with EPHB2 it was 46%; with EPHB3 it was 0%; in the assay with EPHB4, 0%; with EPHB6, 0%; in the assay with ERBB2, 0%. Besides, the “%Inh” value in the assay on ERBB3 came to 0%; with ERBB4, 0%; in the assay with ERK1, 0%; in the assay on ERK2, 0%; in the assay on ERK3 it was 0%; in the assay on ERK4, 11%. In addition, the entries for the “%Inh” value in the assay on ERK5 and with ERK8 were 0% and 26%, respectively.
